Test results published in PubChem BioAssay AID686978 (National Center for Advancing Translational Sciences (NCATS), 2013).
Among all 420,000 compounds or so, about 64,000 (15%) were called active. Roughly 27% stayed inconclusive and do not appear here. Only a sample is shown. A number with no mark means an inactive call. The call rests on the fitted dose curve; in most records, active means well fitted inhibition curve with a large enough effect; inconclusive means small, poorly fitted or top-dose-only effect; inactive means flat fitted curve, though single readings scatter.

assay: qHTS for Inhibitors of human tyrosyl-DNA phosphodiesterase 1 (TDP1): qHTS in cells in absence of CPT; details: DT40 Tdp1-/- hTDP1 cells, no CPT, ATP luminescence, 48 h; activity change, negative = growth inhibition: at 46.2 µM (top of the series); further: nearly all actives have a fitted effect of over 55% in size
Method in brief: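 DT40 Tdp1-/-;hTDP1 cells, no CPT (DMSO vehicle only), 400 cells/well; compounds pin-transferred; ≥48 hr, 37 °C; CellTiter-Glo 30 min RT dark, luminescence read.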
On the % scale 0 is the no-effect control and ±100 the full control effect; potency means the concentration at half of the fitted maximal effect.

| Structure (SMILES) | activity change, negative = growth inhibition [%] | Potency |
| --- | --- | --- |
| O=C(/C=C/c1ccc(F)cc1)Nc1cccc(S(=O)(=O)Nc2cccc(C(F)(F)F)c2)c1 |  | 8.2 µM (active) |
| Cc1nnc(SCC(=O)NC2CCCC2)s1 | -4.15 |  |
| CC(=O)N1CCN(S(=O)(=O)c2cccc(C(=O)NC3CCC(C)CC3)c2)CC1 (stereo not given) | -7.02 |  |
| O=C(c1ccc(CN2CCOCC2)cc1)N1CCN(c2ccccc2F)CC1 | -29.9 |  |
| COc1ccc(C(C[N+](=O)[O-])n2nc(C)cc2C)cc1 (stereo not given) |  | 6.51 µM (active) |
| CC(=O)Nc1ccc(CC#N)cc1 | 10.2 |  |
| CN1C(=O)c2ccccc2C(C(=O)NCCCN2CCCC2)C1c1c[nH]c2ccccc12 (stereo not given) | -16.9 |  |
| CCOC(=O)COc1ccc(Cl)cc1C1NC(=O)NC(C)=C1C(C)=O (stereo not given) | 3.59 |  |
| CCOC(=O)C(C)n1cnc2c(nnn2-c2ccc(F)cc2)c1=O (stereo not given) | -10.3 |  |
| CCOC(=O)c1c(NC(=O)Cc2coc3ccc(CC)cc23)sc2c1CCC2 | -69.5 |  |
| O=S1(=O)CCOC[C@H](Cc2ccccc2)N1Cc1ccccc1Br | -27.8 |  |
| CC(C)OC(=O)c1c(NC(=O)c2ccco2)sc2c1CCCC2 | 2.44 |  |
| O=C(/C=C/c1ccccc1[N+](=O)[O-])NCC1CCCO1 (stereo not given) | 6.91 |  |
| O=C(OCC(=O)c1cccs1)c1ccc([N+](=O)[O-])o1 | -11 |  |
| CCOC(=O)C1(S(=O)(=O)c2ccc(Cl)cc2)CCN(Cc2ccccc2)CC1 | -22 |  |
| COc1cc(C(=O)NCc2ccncc2)cc(Br)c1OCc1ccccc1 |  | 23.1 µM (active) |
| CCOc1ccc(-n2cnc3c(=O)[nH]c(N)nc32)cc1 | 3.61 |  |
| Cc1ccc(-n2c(C)cc(C(=O)CN3C(=O)C(=O)N(C4CCCC4)C3=O)c2C)cc1 |  | 25.9 µM (active) |
| Cc1ccc(-c2csc3nnc(SCC(=O)NCc4ccco4)n23)cc1 | -9.6 |  |
| Cc1cccc(N2CCN(C(=O)CCn3c(=O)c4cccn4c4cccnc43)CC2C)c1 (stereo not given) |  | 3.66 µM (active) |
| Cc1ccc(Oc2nc3ccccc3n3c(C)nnc23)cc1 | -4.43 |  |
| CCc1nnc(NS(=O)(=O)c2ccc(NC(=S)NC(=O)/C=C/c3cccs3)cc2)s1 | 4.4 |  |
| COc1ccc(C=C2CCC3C(CCCC34OCCO4)C2=O)cc1 (stereo not given) |  | 23.1 µM (active) |
| CCCC1CC(C)(C(=O)Cn2[nH]c(=O)ccc2=O)OC1=O (stereo not given) | -8.19 |  |
| C=Cc1ccc(C(=O)N2CCCC(CCC(=O)N3CCN(c4ccccn4)CC3)C2)cc1 (stereo not given) | -9.1 |  |
| Cc1cccc(OCCNC(=S)NC(=O)c2cccnc2)c1 | -8.96 |  |
| COc1cccc(CCNC(=O)COc2cccc3c2OC(C)(C)C3)c1 | -28 |  |

| Structure (SMILES) | activity change, negative = growth inhibition [%] | Potency |
| --- | --- | --- |
| Cc1cc(C)cc(OCC(=O)O/N=C(\N)Cc2ccc([N+](=O)[O-])cc2)c1 | 0.454 |  |
| CCc1ccccc1NC(=O)/C(=C/c1ccccc1)c1ccccc1 |  | 23.1 µM (active) |
| Cc1ccc(C)c(-n2c(SCC(=O)O)nc3sc4c(c3c2=O)CCCC4)c1 | -16.6 |  |
| COc1ccc(-c2ccc3c(c2)[C@@H]2C[C@H](N(C)S(=O)(=O)c4ccccc4)[C@H]([C@H](C)O)C(=O)N2CC3)cc1 |  | 16.4 µM (active) |
| CN(C)CCNC(=O)c1ccc(Cl)c2cc3ccccc3nc12 |  | 0.146 µM (active) |
| COc1ccc(C(=O)CSc2nccc(=O)[nH]2)cc1 | -14.2 |  |
| S=c1[nH]nc(-c2cccs2)n1/N=C/c1cccs1 | -2.22 |  |
| O=C(Nc1cccc2ncccc12)c1ccc(-c2ccc(Cl)cc2Cl)o1 |  | 20.6 µM (active) |
| Cc1ccc2nc(COc3cccc(NC(=O)c4cccc(Cl)c4)c3)cc(=O)n2c1 | -22.2 |  |
| Cc1ccc(NC(=O)C2CC2c2ccccc2)cc1 (stereo not given) | 2.36 |  |
| COc1ccc(C(CNC(=O)COc2ccc([N+](=O)[O-])cc2)N2CCCCC2)cc1 (stereo not given) | -1.85 |  |
| C=C(C)COc1ccc(-c2n[nH]c(C)c2-c2ccccc2)c(O)c1 |  | 16.4 µM (active) |
| Cc1cccc2[nH]c(CN(C)C(=O)C3CCC(=O)N(CCc4ccccc4)C3)nc12 (stereo not given) | -10.5 |  |
| O=C(Nc1ccccc1Cl)NC1(C(=O)N2CCOCC2)CCCCC1 | -7.24 |  |
| O=C(Nc1c(Cl)cccc1Cl)C1CCC1 | 3.42 |  |
| O=C(OCC1OC(Oc2ccc(O)cc2)C(O)C(O)C1O)c1ccccc1 (stereo not given) | -2.28 |  |
| O=C(c1cnccn1)N1CCC2(CCCN(Cc3ccccc3)C2)CC1 | -1.1 |  |
| CS(=O)(=O)N1CCN(CC(=O)NC2CCCC2)CC1 | -27.4 |  |
| Cc1onc(-c2ccccc2)c1C(=O)N1CCN(S(=O)(=O)c2ccccc2C(F)(F)F)CC1 | -6.01 |  |
| CCOC(=O)c1c(NC(=O)/C=C/c2ccco2)sc(C)c1C | -22.1 |  |
| Cc1ccc(C(=O)OCc2nc(N)nc(Nc3ccccc3C)n2)cc1 | -23.7 |  |
| CCOc1cc(/C=N/Nc2cc(C)nc3ccc(C)cc23)ccc1O |  | 25.9 µM (active) |
| O=C(c1cc(S(=O)(=O)N2CCOCC2)ccc1Cl)N1CCOCC1 | -1.42 |  |
| CCOC(=O)C1C(c2ccc(Cl)cc2)NC(=S)NC1(O)C(F)(F)F (stereo not given) | -14.7 |  |
| COc1cccc(NC(=O)CN(C)CC(=O)Nc2ccc3c(c2)CCC3)c1 | -4 |  |
| Cc1ccc(C(=O)NCC(=O)NC2CC2)cc1 | 4.14 |  |
| CCOC(=O)[C@]12CCCC=C1N(CCC1=CCCCC1)C(=O)[C@H](CC(=O)N1CCCCC1)C2 |  | 5.17 µM (active) |

| Structure (SMILES) | activity change, negative = growth inhibition [%] | Potency |
| --- | --- | --- |
| Cc1ccc(C)c(N2CCN(CCCNC(=O)Nc3ccc(Cl)cc3)CC2)c1 |  | 6.51 µM (active) |
| Cc1ccc(Cl)cc1NC(=O)C1CCCN(c2cnccn2)C1 (stereo not given) | -14.8 |  |
| O=C1Oc2ccccc2C(=O)/C1=C/c1ccccc1O |  | 8.2 µM (active) |
| COc1ccccc1C(=O)N/C(=C/c1ccco1)C(=O)Nc1ccc(C(=O)O)cc1 | -16.4 |  |
| Cc1c(Cl)cnc(NC(=O)COC(=O)c2ccc(S(=O)(=O)NCc3ccco3)cc2)c1Cl | -8.95 |  |
| CC1CN(c2cc(=O)n(-c3cccc(Br)c3)c(=O)[nH]2)CC(C)O1 (stereo not given) | -10.8 |  |
| Cc1cc(C)cc(NC(=O)COc2coc(CN3CCN(c4ccccc4)CC3)cc2=O)c1 | -32.4 |  |
| Cn1cc([N+](=O)[O-])c(C(=O)Nc2ccc3c(c2)OCCO3)n1 | -10.6 |  |
| CC(C)c1ccc(C(=O)NCCCc2ccccc2)cc1 | -16.9 |  |
| C=CCn1c(SCC(N)=O)nnc1-c1cc2c(s1)CCC(CC)C2 (stereo not given) | -16.5 |  |
| CCOC(=O)N1CCN(C(=O)CN(c2ccc(C)c(C)c2)S(=O)(=O)c2ccccc2)CC1 | -12.8 |  |
| COc1ccc(NC(=O)CCNC(=O)Cn2ccc3ccccc3c2=O)c(OC)c1 | -7.11 |  |
| CC(=O)c1ccc(S(=O)(=O)NCCC(=O)N2CCN(c3ccccn3)CC2)cc1 | -23.6 |  |
| CCO[C@H]1OC(C(=O)NCc2ccccc2)=C[C@@H](c2coc3ccccc3c2=O)[C@@H]1CCCO |  | 9.2 µM (active) |
| CCc1ccc(CN(Cc2ccco2)C(=O)c2ccccc2Cl)cc1 |  | 20.6 µM (active) |
| Cc1nn(-c2ccccc2)c(C)c1C(=O)OCC(=O)NC(=O)NC1CCCCC1 |  | 29.1 µM (active) |
| COc1cc(C(=O)Nc2ncccc2C)ccc1OCC(=O)N1CCOCC1 | -1.91 |  |
| O=S(=O)(Nc1ccccc1)c1ccc(NS(=O)(=O)c2cccs2)cc1 | -2.38 |  |
| CC(C)Oc1ccc(CCc2nnc(SCC(=O)O)n2-c2ccccc2)cc1 | 5.27 |  |
| CC(=O)OCCOCn1cnn2c(=O)c(Br)c(C)nc12 | 7.7 |  |
| CC(=O)OCc1cc2cc(C)ccc2[nH]c1=O | -12.6 |  |
| Cc1ccc(CNC(=O)CCNS(=O)(=O)c2ccc3c(c2)oc(=O)n3C)cc1 | -16.1 |  |
| CC(=O)NS(=O)(=O)c1ccc(NC(=O)C2C3C=CC(C3)C2C(=O)O)cc1 (stereo not given) | 0.129 |  |
| COc1ccc(Cl)cc1NC(=O)CN(C)C(=O)c1cc(-c2cccs2)nn1-c1ccccc1 |  | 18.4 µM (active) |
| COc1ccccc1CNc1ncncc1-c1cccc(NS(C)(=O)=O)c1 | 19.5 |  |
| CCOc1ccc(C2C3=C(CCCC3=O)N(CC(=O)O)C3=C2C(=O)CCC3)cc1 | -10.5 |  |
| CCOc1ccccc1C(=O)NC1(C(F)(F)F)C(=O)Nc2c1c(=O)[nH]c(=O)n2-c1ccc(F)cc1 (stereo not given) | -13 |  |

| Structure (SMILES) | activity change, negative = growth inhibition [%] | Potency |
| --- | --- | --- |
| Cc1ccc(N2C(=O)C(NC(=O)c3c(F)cccc3F)(C(F)(F)F)C3=C2CC(C)(C)CC3=O)cc1 (stereo not given) | -5.91 |  |
| C=C1C2C[C@H](O)C(C)(C)[C@@]2(O)[C@H](O)C[C@]23C[C@@](C)(O)[C@H](CC[C@H]12)[C@H]3O (stereo not given in full) | 12.3 |  |
| Cc1cc2c(cc1C)N(C(=O)CN1C(=O)c3ccccc3C1=O)C(C)(C)c1ssc(=S)c1-2 |  | 25.9 µM (active) |
| c1ccc(-c2c[nH]c(-c3ccccc3)c2)cc1 | -2.86 |  |
| CCc1nc2c(=O)[nH]cnc2o1 | -5.21 |  |
| FC(F)Oc1ccccc1NC(=S)Nc1cccc(Cl)c1Cl | -28.8 |  |
| CCc1ccccc1N1C(=O)CN(S(=O)(=O)CC)CC1(C)C(=O)NC1CCCCC1 (stereo not given) | -10.3 |  |
| Nc1nnnn1CC(=O)N/N=C/c1ccc(-c2cccc(Cl)c2)o1 | -20.2 |  |
| FC(F)(F)c1nc(-c2ccccc2)ncc1-c1nnnn1-c1ccccc1 |  | 16.4 µM (active) |
| Cc1nc2ccccn2c(=O)c1NC(=O)c1c(F)cccc1F | -16.3 |  |
| NC(N)=NCCCc1cn(CC(=O)N2CCNCC2)nn1 | 8.18 |  |
| C/C(=N\N)c1c(-c2ccccc2)c2cc(Br)ccc2[nH]c1=O | -4.4 |  |
| COc1ccccc1NC(=O)C1=C(C)NC2=C(C(=O)CCC2)C1c1ccc(C)o1 (stereo not given) | -2.13 |  |
| CCOCCCNC(=O)C(NC(=O)Cc1c[nH]c2ccccc12)c1ccc(OC)cc1 (stereo not given) | -15 |  |
| CC(C)(CNCC(O)c1ccccc1)N1CCOCC1 (stereo not given) | -5.05 |  |
| OCc1n[nH]c(CO)n1 | -11.1 |  |
| COc1cccc(CNC(=O)c2ccc3c(Cl)c4c(nc3c2)CCCC4)c1 |  | 23.1 µM (active) |
| CCCCc1ccc(NC(=O)NCc2cccnc2)cc1 | -28.2 |  |
| CCCCc1nc2cc(C(=O)NCCc3cnn(C)c3)ccc2o1 | -28.5 |  |
| CC(=O)c1ccccc1NC(=O)COC(=O)C1COc2ccccc2O1 (stereo not given) | -5.47 |  |
| C=C(C)C(=O)O[C@H]1C/C(C)=C\C(=O)/C=C(\C)[C@H](O)[C@@H]2OC(=O)C(=C)[C@@H]21 |  | 1.16 µM (active) |
| CN(C)/C=C(\C#N)C(=O)c1cccnc1Oc1cccc(F)c1 | -13.7 |  |
| O=C(CNC(=O)c1ccccc1F)OCC(=O)c1c[nH]c2ccccc12 | 15 |  |
| Cn1c(=O)n(C)c2cc(C(=O)Nc3ccc(Br)cc3)ccc21 | -23 |  |
